Where “and” joins values, the source holds several entries; their conditions need not be identical. Identical values can stand only once. Results filed as inconclusive are left out. Calls of active or inactive are those of the source. The calls were made as follows: active = hit-call score of the fitted dose curve at least 0.9, where 1 is the maximum; inconclusive = response in the unintended direction; inactive = score below 0.9.
Tests used:
[1] = TOX21_p53_BLA_p2_viability: Viability Assessment in the Tox21 HCT-116 p53 Agonism Beta-lactamase Assay, Phase 2 (AID 2283591);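 also: actives lower the ATP signal meaning cytotoxicity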
Procedure, shortened: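 HCT-116 p53-bla cells (4000/well) rested 5 h at 37C, then received compounds in DMSO (217-fold dilution) for 16 h at 37C, 5% CO2. After the CCF4 read, CellTiter-Glo was added; ATP luminescence was read after 30 min at room temperature.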

[2] = biological target: Cellular tumor antigen p53 (Homo sapiens) (UniProt P04637); assay: TOX21_p53_BLA_p2_ratio: Tox21 HCT-116 p53 Agonism Beta-lactamase Assay, Ratio, Phase 2 (AID 2283592)
Procedure, shortened: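 Gain-of-signal p53 agonism was scored from the beta-lactamase FRET ratio (460/530 nm, 405 nm excitation) in HCT116 cells treated 16 h at 37C, 5% CO2, with DMSO serving as negative control and baseline.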

[3] = TOX21_p53_BLA_p3_viability: Viability Assessment in the Tox21 HCT-116 p53 Agonism Beta-lactamase Assay, Phase 3 (AID 2283593)
Procedure, shortened: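 HCT-116 cells (4000/well) rested 5 h at 37C, then got DMSO compounds by pin tool (217-fold dilution) for 16 h at 37C, 5% CO2. After the bla read, CellTiter-Glo was added and luminescence read at 30 min, room temperature.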

[4] = biological target: Cellular tumor antigen p53 (Homo sapiens) (UniProt P04637); assay: TOX21_p53_BLA_p3_ratio: Tox21 HCT-116 p53 Agonism Beta-lactamase Assay, Ratio, Phase 3 (AID 2283596)
Procedure, shortened: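 HCT116 p53-bla cells (4000/well) given compound in DMSO (217-fold dilution) after 5 h, incubated 16 h at 37C. CCF4-AM substrate 2 h at room temperature; 460/530 nm emission ratio, gain fitted against DMSO.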

[5] = TOX21_p53_BLA_p4_viability: Viability Assessment in the Tox21 HCT-116 p53 Agonism Beta-lactamase Assay, Phase 4 (AID 2283597);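 also: hits lower the luminescence signal meaning cytotoxicity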
Procedure, shortened: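 Following a 16 h exposure at 37C, the treated HCT116 wells were first read for the FRET ratio. They were then lysed with CellTiter-Glo, and ATP luminescence was recorded after 30 min at room temperature.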

[6] = biological target: Cellular tumor antigen p53 (Homo sapiens) (UniProt P04637); assay: TOX21_p53_BLA_p5_ratio: Tox21 HCT-116 p53 Agonism Beta-lactamase Assay, Ratio, Phase 5 (AID 2283599)
Procedure, shortened: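 HCT-116 cells carrying a p53-inducible beta-lactamase reporter were seeded at 4000 cells/well and dosed after 5 h with compound in DMSO (217-fold dilution). After 16 h at 37C, CCF4-AM substrate was added for 2 h, and the 460/530 nm emission ratio was scored as gain-of-signal versus DMSO.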

[7] = TOX21_p53_BLA_p5_viability: Viability Assessment in the Tox21 HCT-116 p53 Agonism Beta-lactamase Assay, Phase 5 (AID 2283600)
Procedure, shortened: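 After the 460/530 nm beta-lactamase measurement, the wells received an ATP-detection luciferase reagent; signal was read 30 min later at RT. Compound treatment lasted 16 h on cells pre-incubated 5 h post-seeding.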

[8] = biological target: Cellular tumor antigen p53 (Homo sapiens) (UniProt P04637); assay: TOX21_p53_BLA_p4_ratio: Tox21 HCT-116 p53 Agonism Beta-lactamase Assay, Ratio, Phase 4 (AID 2283601)
Procedure, shortened: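 HCT116 cells carrying an inducible beta-lactamase reporter were plated at 4000 cells/well, rested 5 h, then exposed to compounds in DMSO (217-fold dilution) for 16 h at 37C. CCF4-AM substrate was loaded 2 h at room temperature; 460/530 nm emission ratio scored gain-of-signal versus DMSO.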

[9] = TOX21_PR_BLA_Followup_Agonist_viability: Viability Assessment in the Tox21 HEK293 Progesterone Receptor (PR) Agonism Beta-lactamase Follow-Up Assay (AID 2283935);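 also: signal loss means lower viability so actives are cytotoxic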
Procedure, shortened: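 PR-UAS-bla HEK293T cells in 2% charcoal-stripped FBS medium, plated 6 hr before compound addition, exposed 16 hr at 37C. Viability read by CellTiter-Glo ATP luminescence after 30 min at room temperature, in the same wells as the beta-lactamase readout.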

[10] = TOX21_PR_BLA_Followup_Antagonist_viability: Viability Assessment in the Tox21 HEK293 Progesterone Receptor (PR) Antagonism Beta-lactamase Follow-Up Assay (AID 2283936);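 also: hits lower the luminescence signal meaning cytotoxicity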
Procedure, shortened: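 PR-UAS-bla HEK293T cells (3,000/well, 2% charcoal-stripped FBS) given compound plus R5020 agonist, 16 h at 37C. CellTiter-Glo added after bla read, 30 min at room temperature; luminescence loss indicates cytotoxicity.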

[11] = biological target: PGR (gene 5241) (UniProt P06401); assay: TOX21_PR_LUC_Followup_Antagonist: Tox21 HEK293 Progesterone Receptor (PR) Antagonism Luciferase Follow-Up Assay (AID 2283938);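 also: curve fitted upward as signal gain over DMSO baseline despite antagonist label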
Procedure, shortened: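 Luminescence from ONE-Glo was measured 30 min after reagent addition, following 16 h exposure of HEK293-PR-A-luc cells (3,000/well, plated 5 h earlier) to DMSO-dissolved compounds at 37C; DMSO served as baseline.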

[12] = TOX21_PR_LUC_Followup_Antagonist_viability: Viability Assessment in the Tox21 HEK293 Progesterone Receptor (PR) Antagonism Luciferase Follow-Up Assay (AID 2283940)
Procedure, shortened: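 HEK293-PR-A-luc cells kept in charcoal-stripped FBS medium were plated 5 h before compound addition, then exposed 16 h at 37C; viability read as cellular ATP by luciferase luminescence, loss of signal indicating cytotoxicity.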

[13] = TOX21_PR_LUC_Followup_Agonist_viability: Viability Assessment in the Tox21 HEK293 Progesterone Receptor (PR) Agonism Luciferase Follow-Up Assay (AID 2283941);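 also: loss of signal means cytotoxicity so actives lower viability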
Procedure, shortened: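 HEK293-PR-A-luc cells, kept in 10% charcoal-stripped FBS medium, were treated with compounds for 16 h at 37C. Viability read as cellular ATP by luciferase-coupled luminescence; loss of signal indicates cytotoxicity.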

Measured: AC50

Cellular tumor antigen p53 (Homo sapiens), sequence (P04637 whole entry, looked up): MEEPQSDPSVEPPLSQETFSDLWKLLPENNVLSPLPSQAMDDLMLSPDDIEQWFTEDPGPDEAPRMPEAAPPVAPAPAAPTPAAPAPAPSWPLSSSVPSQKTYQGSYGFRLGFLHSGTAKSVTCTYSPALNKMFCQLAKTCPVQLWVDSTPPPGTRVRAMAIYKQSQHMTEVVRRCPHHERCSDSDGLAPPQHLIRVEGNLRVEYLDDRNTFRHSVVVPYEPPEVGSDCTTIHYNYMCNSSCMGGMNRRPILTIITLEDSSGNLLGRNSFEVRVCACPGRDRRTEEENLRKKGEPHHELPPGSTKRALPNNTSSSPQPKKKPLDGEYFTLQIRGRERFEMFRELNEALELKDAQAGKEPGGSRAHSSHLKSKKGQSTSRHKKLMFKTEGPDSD
PGR (gene 5241), sequence (P06401 whole entry, looked up): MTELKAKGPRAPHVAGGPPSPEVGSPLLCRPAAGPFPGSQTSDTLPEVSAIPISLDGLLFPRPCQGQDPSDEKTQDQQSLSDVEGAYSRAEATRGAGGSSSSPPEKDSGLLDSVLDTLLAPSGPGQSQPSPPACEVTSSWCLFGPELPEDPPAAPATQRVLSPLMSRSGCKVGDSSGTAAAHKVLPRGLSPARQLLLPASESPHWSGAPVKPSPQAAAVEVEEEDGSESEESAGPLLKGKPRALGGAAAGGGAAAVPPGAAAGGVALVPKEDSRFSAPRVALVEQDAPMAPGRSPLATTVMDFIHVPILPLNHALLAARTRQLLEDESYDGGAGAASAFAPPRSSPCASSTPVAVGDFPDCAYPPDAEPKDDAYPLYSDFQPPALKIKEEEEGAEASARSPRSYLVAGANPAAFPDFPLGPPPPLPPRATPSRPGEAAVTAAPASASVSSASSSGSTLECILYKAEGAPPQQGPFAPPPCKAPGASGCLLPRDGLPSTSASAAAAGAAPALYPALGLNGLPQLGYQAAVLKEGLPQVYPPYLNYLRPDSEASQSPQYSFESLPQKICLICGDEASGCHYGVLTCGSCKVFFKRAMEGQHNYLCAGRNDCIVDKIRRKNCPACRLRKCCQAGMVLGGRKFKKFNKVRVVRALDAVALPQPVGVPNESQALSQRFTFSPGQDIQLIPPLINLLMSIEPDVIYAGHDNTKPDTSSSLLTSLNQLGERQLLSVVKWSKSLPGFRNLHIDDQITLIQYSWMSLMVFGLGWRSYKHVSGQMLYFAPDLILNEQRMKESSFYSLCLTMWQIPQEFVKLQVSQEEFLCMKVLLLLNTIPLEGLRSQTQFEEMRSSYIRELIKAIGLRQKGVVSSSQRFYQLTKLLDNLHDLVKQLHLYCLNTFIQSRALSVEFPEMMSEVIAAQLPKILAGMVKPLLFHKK

CC(C)(C)CC(C)(C)c1ccc(O)c(Cc2ccc(Cl)cc2Cl)c1
inactive: [8]
active: [1] 23 µM | [2] 35.4 µM | [3] 20.1 µM | [4] 30.9 µM | [5] 10.9 µM | [6] 28.1 µM | [7] 13.8 µM

C=C1C(CCl)(CCl)C2(Cl)C(Cl)C(Cl)C1(Cl)C2(Cl)Cl (stereo not given)
active: [1] 50.6 µM and 13.5 µM | [2] 76.7 µM and 35.7 µM | [3] 45.6 µM and 12 µM | [4] 86.4 µM and 20.9 µM | [5] 67.2 µM and 17.1 µM | [6] 68.4 µM and 24.1 µM | [7] 45.6 µM and 15.7 µM | [8] 86.6 µM and 36.1 µM
inactive: [9] | [10] | [11] | [12]

C=CCN1C(=O)C(CC(C)C)NC1=S (stereo not given)
inactive: [1] | [2] | [3] | [4] | [5] | [6] | [7] | [8]

C[C@H]1O[C@@H](n2cc(F)c(=O)[nH]c2=O)[C@H](O)[C@@H]1O
inactive: [5] | [7]
active: [1] 17.9 µM | [2] 23 µM | [3] 15.5 µM | [4] 20.7 µM | [6] 24.4 µM | [8] 27.5 µM

C=CCNC(N)=S
inactive: [1] | [2] | [3] | [4] | [5] | [6] | [7] | [8]

O=C(Nc1ccc(Cl)c(Cl)c1)C1CC1
inactive: [1] | [2] | [3] | [4] | [5] | [6] | [7] | [8] | [9] | [10] | [11] | [12] | [13]

CCCOc1ccccc1-c1nc2n[nH]nc2c(=O)[nH]1
inactive: [1] | [2] | [3] | [4] | [5] | [6] | [7] | [8]

CCC(=C(CC)c1ccc(O)cc1)c1ccc(O)cc1
inactive: [3] | [5] | [7] | [9] | [10] | [12] | [13]
active: [1] 38.3 µM | [2] 7.14 µM | [4] 7.64 µM | [6] 17.7 µM | [8] 7.47 µM

Oc1c(Br)cc(Br)c2cccnc12
active: [2] 5.02 µM | [5] 7.62 µM
inactive: [1] | [3] | [4] | [6] | [7] | [8]

From PubChem BioAssay (EPA / NIEHS)
